Laboratory results as given in the supplement of paper PMC6897291.

Experiments:
RIVA [1] = assay: growth inhibition by drug plus 177Lu-lilotomab satetraxetan (1 - RLU/untreated control) (fraction); higher = stronger inhibition; details: 177Lu-lilotomab satetraxetan 0.5 ug/ml
Outline: (§1)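 Growth inhibition was calculated from RealTime-Glo RLU against untreated no-drug wells. Values equal 1 − RLU/mean of 48 untreated no-drug wells per plate, read daily from day 3 after 1 h at 37°C. RIVA and U-2932 cells, with or without 18 h pretreatment by a radiolabelled anti-CD37 antibody conjugate (~600 MBq/mg; 0.5 µg/ml RIVA, 1 µg/ml U-2932), were washed and plated at 3,000 cells/well on compound-printed plates at 10/100 nM (RIVA) or 10/1,000 nM (U-2932).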

U-2932 [2] = assay: growth inhibition by drug alone (1 - RLU/untreated control) (fraction); higher = stronger inhibition; details: 177Lu-lilotomab satetraxetan 0 ug/ml
Outline: as §1

RIVA [3] = assay: as above; details: 177Lu-lilotomab satetraxetan 0 ug/ml
Outline: as §1

U-2932 [4] = assay: growth inhibition by drug plus 177Lu-lilotomab satetraxetan (1 - RLU/untreated control) (fraction); higher = stronger inhibition; details: 177Lu-lilotomab satetraxetan 1 ug/ml
Outline: as §1

SMILES | growth inhibition by drug plus 177Lu-lilotomab satetraxetan (RIVA [1]; 100 nM, time (day): 5) | growth inhibition by drug plus 177Lu-lilotomab satetraxetan (RIVA [1]; 100 nM, time (day): 6) | growth inhibition by drug alone (U-2932 [2]; 10 nM, time (day): 3) | growth inhibition by drug alone (U-2932 [2]; 10 nM, time (day): 4) | growth inhibition by drug alone (U-2932 [2]; 10 nM, time (day): 5) | growth inhibition by drug alone (U-2932 [2]; 10 nM, time (day): 6) | growth inhibition by drug alone (U-2932 [2]; 1000 nM, time (day): 3) | growth inhibition by drug alone (U-2932 [2]; 1000 nM, time (day): 4) | growth inhibition by drug alone (U-2932 [2]; 1000 nM, time (day): 5) | growth inhibition by drug alone (U-2932 [2]; 1000 nM, time (day): 6) | growth inhibition by drug alone (RIVA [3]; 10 nM, time (day): 3) | growth inhibition by drug alone (RIVA [3]; 10 nM, time (day): 4) | growth inhibition by drug alone (RIVA [3]; 10 nM, time (day): 5) | growth inhibition by drug alone (RIVA [3]; 10 nM, time (day): 6) | growth inhibition by drug alone (RIVA [3]; 100 nM, time (day): 3) | growth inhibition by drug alone (RIVA [3]; 100 nM, time (day): 4) | growth inhibition by drug alone (RIVA [3]; 100 nM, time (day): 5) | growth inhibition by drug alone (RIVA [3]; 100 nM, time (day): 6) | growth inhibition by drug plus 177Lu-lilotomab satetraxetan (U-2932 [4]; 10 nM, time (day): 3) | growth inhibition by drug plus 177Lu-lilotomab satetraxetan (U-2932 [4]; 10 nM, time (day): 4) | growth inhibition by drug plus 177Lu-lilotomab satetraxetan (U-2932 [4]; 10 nM, time (day): 5) | growth inhibition by drug plus 177Lu-lilotomab satetraxetan (U-2932 [4]; 10 nM, time (day): 6) | growth inhibition by drug plus 177Lu-lilotomab satetraxetan (U-2932 [4]; 1000 nM, time (day): 3) | growth inhibition by drug plus 177Lu-lilotomab satetraxetan (U-2932 [4]; 1000 nM, time (day): 4) | growth inhibition by drug plus 177Lu-lilotomab satetraxetan (U-2932 [4]; 1000 nM, time (day): 5) | growth inhibition by drug plus 177Lu-lilotomab satetraxetan (U-2932 [4]; 1000 nM, time (day): 6) | growth inhibition by drug plus 177Lu-lilotomab satetraxetan (RIVA [1]; 10 nM, time (day): 3) | growth inhibition by drug plus 177Lu-lilotomab satetraxetan (RIVA [1]; 10 nM, time (day): 4) | growth inhibition by drug plus 177Lu-lilotomab satetraxetan (RIVA [1]; 10 nM, time (day): 5) | growth inhibition by drug plus 177Lu-lilotomab satetraxetan (RIVA [1]; 10 nM, time (day): 6) | growth inhibition by drug plus 177Lu-lilotomab satetraxetan (RIVA [1]; 100 nM, time (day): 3) | growth inhibition by drug plus 177Lu-lilotomab satetraxetan (RIVA [1]; 100 nM, time (day): 4)
CCC(C)(C)C(=O)O[C@H]1C[C@@H](C)C=C2C=C[C@H](C)[C@H](CC[C@@H]3C[C@@H](O)CC(=O)O3)[C@H]21 [Simvastatin (Zocor)] | 0.501 | 0.48 |  |  |  |  |  |  |  |  |  |  |  |  |  |  |  |  |  |  |  |  |  |  |  |  |  |  |  |  |  | 
CCC1=C[C@@H]2CN(C1)Cc1c([nH]c3ccccc13)[C@@](C(=O)OC)(c1cc3c(cc1OC)N(C)[C@H]1[C@@](O)(C(=O)OC)[C@H](OC(C)=O)[C@]4(CC)C=CCN5CC[C@]31[C@@H]54)C2 [Vinorelbine (Navelbine)] | 0.982 | 0.987 | 0.571 | 0.587 | 0.595 | 0.614 | 0.971 | 0.976 | 0.98 | 0.983 | 0.907 | 0.914 | 0.922 | 0.926 | 0.949 | 0.964 | 0.968 | 0.972 | 0.489 | 0.544 | 0.598 | 0.621 | 0.975 | 0.98 | 0.983 | 0.988 | 0.928 | 0.949 | 0.961 | 0.969 | 0.967 | 0.978
COc1cc2c(N3CCN(C(=O)Nc4ccc(OC(C)C)cc4)CC3)ncnc2cc1OCCCN1CCCCC1 [Tandutinib (MLN518)] | 0.407 | 0.387 | -0.0695 | -0.0613 | -0.013 | 0.108 | -0.0914 | -0.0805 | -0.0691 | -0.0707 | -0.157 | -0.175 | -0.185 | -0.222 | -0.102 | -0.12 | -0.163 | -0.231 | -0.106 | -0.0661 | -0.0234 | 0.112 | -0.163 | -0.112 | -0.0614 | 0.0615 | 0.419 | 0.516 | 0.54 | 0.542 | 0.365 | 0.403
CCOc1cc(C(=O)Nc2ccc(Cl)c(-c3nc4ccccc4[nH]3)c2)cc(OCC)c1OCC | 0.668 | 0.654 | -0.0835 | 0.00922 | -0.0921 | -0.101 | 0.0527 | 0.106 | 0.057 | 0.0205 | 0.0892 | 0.061 | 0.00986 | -0.126 | 0.409 | 0.248 | 0.22 | 0.167 | -0.0124 | 0.0291 | 0.0337 | 0.147 | 0.147 | 0.267 | 0.28 | 0.362 | 0.452 | 0.548 | 0.564 | 0.568 | 0.625 | 0.648
O=C(Nc1ncc([N+](=O)[O-])s1)c1ccc([N+](=O)[O-])c(Cl)c1 | 0.669 | 0.679 | 0.119 | 0.0794 | 0.00802 | 0.0242 | 0.153 | 0.14 | 0.0538 | 0.129 | 0.137 | 0.114 | 0.0837 | 0.0697 | -0.0662 | -0.0483 | -0.0824 | -0.14 | 0.064 | 0.0915 | 0.164 | 0.259 | 0.142 | 0.136 | 0.179 | 0.3 | 0.666 | 0.663 | 0.69 | 0.688 | 0.605 | 0.655
COc1ccc(C2=N[C@@H](c3ccc(Cl)cc3)[C@@H](c3ccc(Cl)cc3)N2C(=O)N2CCNC(=O)C2)c(OC(C)C)c1 [Nutlin-3] | 0.479 | 0.496 | -0.04 | -0.0423 | -0.094 | -0.287 | -0.0802 | -0.0948 | -0.145 | -0.237 | -0.198 | -0.261 | -0.371 | -0.533 | -0.567 | -0.492 | -0.511 | -0.69 | -0.0474 | 0.00784 | 0.0366 | 0.0903 | -0.00272 | -0.0242 | 0.00355 | 0.11 | 0.386 | 0.472 | 0.502 | 0.521 | 0.328 | 0.467
O=C(NOC[C@H](O)CO)c1ccc(F)c(F)c1Nc1ccc(I)cc1F | 0.512 | 0.467 | 0.189 | 0.198 | 0.0482 | 0.0357 | 0.152 | 0.19 | 0.102 | 0.0951 | 0.198 | 0.141 | 0.026 | -0.212 | 0.191 | 0.122 | 0.0195 | -0.189 | 0.138 | 0.163 | 0.15 | 0.218 | 0.162 | 0.231 | 0.189 | 0.269 | 0.487 | 0.514 | 0.508 | 0.496 | 0.552 | 0.532
COc1cc2ncnc(Nc3ccc(F)c(Cl)c3)c2cc1OCCCN1CCOCC1 [Gefitinib (Iressa)] | 0.503 | 0.494 | 0.0523 | -0.0185 | -0.0608 | -0.248 | -0.147 | -0.0975 | -0.157 | -0.226 | -0.00639 | -0.111 | -0.168 | -0.438 | -0.234 | -0.33 | -0.334 | -0.479 | -0.0292 | -0.0156 | -0.0275 | 0.0384 | -0.218 | -0.0647 | -0.0381 | 0.0874 | 0.402 | 0.522 | 0.546 | 0.553 | 0.408 | 0.485
